According to PubChem BioAssay:
Several values for one entry are separate records, joined by “and”; a condition that tells them apart may be missing. Identical values can stand only once. Inconclusive results are not listed. Activity calls are given as the source filed them.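 Rule for the calls, unless noted: active = compounds killing one labelled cell type while sparing the other, by normalised counts and ratio limits, not self-fluorescent; inactive = the rest.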

Legend:
[1] = differential killing of epithelial or mesenchymal cells, primary screen, imaging, PC-3E GFP, TEM4-18 mCherry, co-culture (AID 1345086); conditions: imaging cell counts, at 1 µM; for red/green cell ratio (normalised): actives lie on both sides, counts scaled to control wells, 1 = unselective;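 for all read-outs here: cells exposed to compound for 72 h before imaging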;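 for red/green cell ratio (normalised): normalised mesenchymal count divided by normalised epithelial count so high means epithelial killing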
[2] = growth inhibition of DIPG glioma cells, dose response, cell-based, SU-DIPG-XVII, MIPE5.0, CellTiter-Glo, qHTS (AID 1347060; cut-off not given, nearly all actives have AC50 up to about 26 µM;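 for AC50: cells exposed to compound for 48 hours before viability readout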); conditions: SU-DIPG-XVII viability, CellTiter-Glo ATP luminescence
[3] = growth inhibition of DIPG glioma cells, dose response, cell-based, SU-DIPG-XIII, MIPE4.0, CellTiter-Glo, qHTS (AID 1347061; cut-off not given, nearly all actives have AC50 up to about 37 µM;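 note: cells exposed to compound for 48 hours before readout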); conditions: SU-DIPG-XIII viability, CellTiter-Glo ATP luminescence
[4] = growth inhibition of DIPG glioma cells, dose response, cell-based, JHH-DIPG-1, MIPE4.0, CellTiter-Glo, qHTS (AID 1347062; cut-off not given, nearly all actives have AC50 up to about 27 µM;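 for AC50: cells exposed to compound for two days before readout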); conditions: JHH-DIPG-1 viability, CellTiter-Glo ATP luminescence
[5] = growth inhibition of DIPG glioma cells, dose response, cell-based, SU-DIPG-IV, MIPE4.0, CellTiter-Glo, qHTS (AID 1347063; cut-off not given, nearly all actives have AC50 up to about 30 µM;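 note: compound exposure lasted 48 hours before the viability readout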); conditions: SU-DIPG-IV viability, CellTiter-Glo ATP luminescence
[6] = growth inhibition of DIPG glioma cells, dose response, cell-based, SU-DIPG-XIII, MIPE5.0, CellTiter-Glo, qHTS (AID 1347064; cut-off not given, nearly all actives have AC50 up to about 23 µM;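 for AC50: cells exposed to compound for 48 hours before the viability read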); conditions: SU-DIPG-XIII viability, CellTiter-Glo ATP luminescence
[7] = measured here: epithelial PC-3E GFP cell survival
[8] = measured here: mesenchymal TEM4-18 mCherry cell survival

Row | SMILES | red/green cell ratio (normalised) [1] | normalised cell number [1, 7] | normalised cell number [1, 8] | outcome [2] | outcome [3] | outcome [4] | outcome [5] | outcome [6] | AC50 [2] | AC50 [3] | AC50 [4] | AC50 [5] | AC50 [6]
1 | NCCS(=O)(=O)O | 0.92 (inactive) and 0.87 (inactive) | 1.27 and 1.13 | 1.17 and 0.99 | inactive | inactive | inactive | inactive |  |  |  |  |  | 
2 | CN1C(C(=O)Nc2ccccn2)=C(O)c2sccc2S1(=O)=O | 0.82 (inactive) | 1.14 | 0.93 | inactive | inactive | inactive | inactive | inactive |  |  |  |  | 
3 | C/C=C(/C(=C/C)c1ccc(O)cc1)c1ccc(O)cc1 | 1.38 (inactive) | 1.12 | 1.55 |  | inactive | inactive |  |  | 23.5 µM (active) |  |  |  | 
4 | O=C(Nc1ccc([N+](=O)[O-])cc1Cl)c1cc(Cl)ccc1O | 0.66 (inactive) | 0.36 | 0.24 |  |  |  |  |  | 1.05 µM (active) | 0.935 µM (active) | 1.66 µM (active) | 1.66 µM (active) | 1.18 µM (active)
5 | CC1=CC(=O)c2ccccc2C1=O | 0.99 (inactive) | 1.09 | 1.08 |  |  |  |  |  | 23.5 µM (active) | 23.5 µM (active) | 8.33 µM (active) | 26.4 µM (active) | 
6 | NC(CO)C(=O)NNCc1ccc(O)c(O)c1O (configuration not stated) | 1.1 (inactive) | 1.12 | 1.23 | inactive | inactive | inactive | inactive | inactive |  |  |  |  | 
7 | C[C@@H]1CN(c2c(F)c(N)c3c(=O)c(C(=O)O)cn(C4CC4)c3c2F)C[C@H](C)N1 | 0.99 (inactive) | 1.12 | 1.11 | inactive | inactive | inactive | inactive | inactive |  |  |  |  | 
8 | O=C(O)CSCC(=O)NC1CCSC1=O (configuration not stated) | 1.25 (inactive) | 0.94 | 1.17 | inactive | inactive | inactive | inactive |  |  |  |  |  | 
9 | CCCCN(CCCC)CCC(O)c1cc2c(Cl)cc(Cl)cc2c2cc(C(F)(F)F)ccc12 (configuration not stated) | 1.18 (inactive) | 1.03 | 1.22 |  | inactive |  |  |  | 26.3 µM (active) |  |  | 20.9 µM (active) | 16.6 µM (active)
10 | OC[C@H]1O[C@@H](O[C@@H]2[C@@H](CO)O[C@](O)(CO)[C@H]2O)[C@H](O)[C@@H](O)[C@H]1O | 1.2 (inactive) | 1.03 | 1.23 | inactive | inactive |  | inactive | inactive |  |  |  |  | 
11 | CNC[C@H](O)[C@@H](O)[C@H](O)[C@H](O)CO | 0.7 (inactive) | 1.19 | 0.84 | inactive | inactive |  | inactive | inactive |  |  |  |  | 
12 | Oc1ccc(OCc2ccccc2)cc1 | 1.06 (inactive) and 1.09 (inactive) and 0.97 (inactive) | 0.97 and 1.09 and 0.95 | 1.03 and 1.19 and 0.92 | inactive | inactive | inactive | inactive | inactive |  |  |  |  | 
13 | Cc1cnc(C(=O)O)c[n+]1[O-] | 0.76 (inactive) | 1.32 | 1 | inactive | inactive | inactive | inactive | inactive |  |  |  |  | 
14 | Cn1cnc2c1c(=O)[nH]c(=O)n2C | 0.94 (inactive) | 0.96 | 0.9 | inactive |  |  |  | inactive |  | 23.5 µM (active) | 23.5 µM (active) | 10.5 µM (active) | 
15 | COc1ccc2cc3[n+](cc2c1OC)CCc1cc2c(cc1-3)OCO2 | 0.81 (inactive) | 0.85 | 0.69 |  |  |  |  |  | 18.6 µM (active) |  | 4.18 µM (active) |  | 16.6 µM (active)
16 | Cc1cn[nH]c1 | 0.92 (inactive) and 0.9 (inactive) | 0.94 and 1.1 | 0.86 and 0.99 | inactive |  |  |  | inactive |  |  | 0.105 µM (active) | 3.32 µM (active) | 
17 | NC(=O)NO | 1.09 (inactive) | 1.01 | 1.1 | inactive |  |  |  | inactive |  |  | 0.526 µM (active) | 1.87 µM (active) | 
18 | CC[N+](CC)(CC)CCOc1cccc(OCC[N+](CC)(CC)CC)c1OCC[N+](CC)(CC)CC | 1.1 (inactive) | 0.87 | 0.96 |  | inactive | inactive | inactive |  |  |  |  |  | 
19 | CCC[C@H](N[C@@H](C)C(=O)N1[C@H](C(=O)O)C[C@@H]2CCCC[C@@H]21)C(=O)OCC | 1.01 (inactive) | 0.96 | 0.96 | inactive |  |  |  | inactive |  |  |  |  | 
20 | COc1cc(NS(=O)(=O)c2ccc(N)cc2)nc(OC)n1 | 1.12 (inactive) | 0.64 | 0.72 |  | inactive | inactive | inactive |  |  |  |  |  | 
21 | O=c1oc2cc(O)ccc2s1 | 0.91 (inactive) and 0.99 (inactive) | 1.1 and 0.89 | 1 and 0.88 |  | inactive | inactive | inactive | inactive |  |  |  |  | 
22 | NS(=O)(=O)c1cc2c(cc1Cl)NC(C(Cl)Cl)NS2(=O)=O (configuration not stated) | 1.22 (inactive) | 0.88 | 1.08 | inactive |  | inactive | inactive |  |  |  |  |  | 
23 | Cn1c(=O)c2c(ncn2CC(O)CO)n(C)c1=O (configuration not stated) | 1.41 (inactive) | 0.78 | 1.1 |  | inactive | inactive | inactive | inactive |  |  |  |  | 
24 | CCn1cc(C(=O)O)c(=O)c2cc(F)c(N3CCNCC3)nc21 | 1.34 (inactive) | 0.89 | 1.2 |  | inactive | inactive | inactive |  |  |  |  |  | 
25 | CCCN(CCC)C(=O)C(CCC(=O)O)NC(=O)c1ccccc1 (configuration not stated) | 1.08 (inactive) | 0.92 | 1 |  |  |  |  | inactive | 26.3 µM (active) |  |  |  | 
